# Experiments:
# Settings in all cases: concentration: 1 μM, replicates: in singlicate; n = 1
# JNK1 = system: T1, JNK1
# T1 construct: gene MAPK8
# JNK2 = system: T2, JNK2
# T2 construct: gene MAPK9
# JNK3 = system: T3, JNK3
# T3 construct: gene MAPK10
# KIT-autoinhibited = system: KIT-autoinhibited
# KIT = system: KIT
# LATS1 = system: LATS1
# LATS2 = system: LATS2
# LCK = system: LCK
# LIMK1 = system: LIMK1
# LIMK2 = system: LIMK2
# 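Further: KINOMEscan kinase panel screen.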
SMILES,%Inh (JNK1) [%],%Inh (JNK2) [%],%Inh (JNK3) [%],%Inh (KIT-autoinhibited) [%],%Inh (KIT) [%],%Inh (LATS1) [%],%Inh (LATS2) [%],%Inh (LCK) [%],%Inh (LIMK1) [%],%Inh (LIMK2) [%]
Clc1ccc(-c2cc(-c3c[nH]nc3-c3ccccn3)ccn2)cc1 [GW681251],35,30,33,0,54,0,0,13,0,0
Cc1ccc(O)cc1Nc1cc(C(F)(F)F)nc2ccc(-c3ccncc3)cc12 [GW630823],0,0,0,0,14,0,0,14,21,15
CCC(CC)(CC)n1cnc2c(N)ncnc21 [SKF-97620],29,24,4,0,0,24,0,14,10,0
Fc1cccc(COc2ccc(Nc3ncnc4nn5ccccc5c34)cc2Cl)c1 [GW689066],11,10,0,0,0,0,0,5,0,0
O=C(c1ccc(-c2cc(-c3c[nH]nc3-c3ccccn3)ccn2)cc1)N1CCCC1 [GW792479],27,0,0,0,11,0,0,3,0,0
COC(=O)c1c(-c2ccccc2)c2cc(Cl)ccc2c(=O)n1Cc1ccc(S(C)(=O)=O)cc1,98.8,99.5,99.4,0,56,30,19,13,1,0
CC(C)(C)OC(=O)NC1CCCN(c2cc(-c3ccc4c(N)n[nH]c4c3)nc(N)n2)C1 (stereo not drawn) [GSK2286096],34,21,7,0,8,11,0,0,6,0
Cl.c1ccc(Cn2ncc3cc(Nc4ncnc5ccccc45)ccc32)cc1 [GW273749],5,5,0,0,4,0,0,15,0,75
Cl.c1ccc(Cn2ccc3cc(Nc4ncnc5ccccc45)ccc32)cc1 [GW275568],0,23,16,0,41,0,22,41,8,15
Cl.Fc1ccccc1COc1ccc(Nc2ncnc3ccc(-c4nnc(C(F)(F)F)o4)cc23)cc1Cl [GW424170],0,4,0,0,13,0,0,12,0,16
Cn1ccc2ncnc(Oc3ccc(NC(=O)Nc4cccnc4)c(Cl)c3)c21,0,0,0,0,98.7,23,0,0,0,0
CS(=O)(=O)CCNCc1ccc(-c2ccc3ncnc(Nc4ccc(OCc5ccccc5)c(Cl)c4)c3c2)o1.Cl [GW574783],18,4,0,0,10,0,11,30,0,1
Cc1ccc(NC(=O)c2cccc(C#N)c2)cc1-c1ccc(C(=O)Nc2ccncc2)cc1 [GSK1398463],25,16,17,13,100,19,0,83,28,14
Cc1cccc(-c2nc(Nc3ccc4[nH]nnc4c3)c3ccccc3n2)n1 [GW867587],0,0,0,0,0,0,0,7,0,0
Cl.O=S(=O)(c1cccc(F)c1)c1ccc(Nc2ncnc3cc(Br)sc23)cc1Cl [GSK306886],0,7,4,0,34,0,0,15,33,3
OCCOCCn1ccc2ncnc(Nc3ccc(Oc4cccc(Cl)c4)c(Cl)c3)c21,0,0,0,0,0,0,0,41,0,0
CSc1ccc(NC2=C(c3ccccc3Cl)C(=O)NC2=O)cc1 [SB-342411],1,1,0,0,25,5,23,18,0,7

SMILES,%Inh (JNK1) [%],%Inh (JNK2) [%],%Inh (JNK3) [%],%Inh (KIT-autoinhibited) [%],%Inh (KIT) [%],%Inh (LATS1) [%],%Inh (LATS2) [%],%Inh (LCK) [%],%Inh (LIMK1) [%],%Inh (LIMK2) [%]
CC(=O)Nc1n[nH]c2ncc(-c3ccccc3)cc12 [SB-548492],40,17,17,21,67,14,4,30,0,45
Oc1ccc2ncnc(Nc3ccc(OCc4ccccc4)cc3)c2c1 [GI262866],0,0,0,0,48,0,0,2,0,4
Nc1n[nH]c2nnc(-c3ccccc3)cc12 [SB-517389],27,5,0,0,1,0,0,0,19,3
Clc1cc(Nc2ncnc3cc[nH]c23)ccc1OCc1ccccn1,31,40,53,11,38,14,29,7,0,0
CNc1nccc(-c2c(-c3ccc(F)cc3)ncn2C2CCN(C)CC2)n1 [SB-222903],0,69,43,0,0,2,0,0,0,0
Fc1ccc(Nc2nccc(-c3c(-c4ccc(Cl)cc4)nn4ncccc34)n2)cc1F [GW829058],40,63,56,12,38,11,19,11,0,7
O=c1cc(N2CCOCC2)nc2n(Cc3cccc(Cl)c3)ccn12 [GSK2296823],21,12,7,4,11,0,46,17,15,0
CCCc1ccc(S(=O)(=O)NC2CCN(c3ccnc(Nc4ccc(OC)cc4)n3)C2)cc1 (stereo not drawn) [GSK1379737],20,21,0,0,37,0,0,16,0,100
Fc1ccc(-c2ncn(CCCNCc3ccccc3)c2-c2ccncc2)cc1,34,48,57,4,19,30,34,40,10,7
O=C(Nc1n[nH]c2nc(-c3ccco3)c(Br)cc12)c1ccc(CN2CCCC2)cc1.O=C(O)[C@H](O)[C@@H](O)C(=O)O [SB-742352],0,0,0,0,99.2,0,0,47,26,0
C[C@@H]1CCN(C(=O)CO)C[C@@H]1N(C)c1ncnc2[nH]ccc12,19,0,0,0,12,0,16,20,0,8
C[C@H]1CC[C@@H](C(=O)Nc2ccccc2)CN1c1cc(-c2ccc3c(N)n[nH]c3c2)nc(N)n1 [GSK2283293],5,25,1,16,1,0,9,5,0,0
O=C(Nc1ccccc1)Nc1ccc(Oc2ccc3nccn3n2)cc1,0,0,0,28,95.8,0,0,21,10,14
Clc1cccc(-c2nc(Nc3ccncc3)c3ccccc3n2)c1 [GW873004],0,0,0,1,10,14,0,31,54,12
Fc1cccc(COc2ccc(Nc3ncnc4sc(-c5ccc[nH]5)cc34)cc2Cl)c1 [GW707818],1,15,0,0,16,9,0,8,9,17
COc1ccc(NC(=O)c2ccc(-c3cc(-c4nnc(C)o4)ccc3C)cc2)cc1 [GW595885],20,17,12,0,64,0,0,18,3,0
